Results taken from PubChem BioAssay (NCI).
Compounds without any hit were thinned out: in the full panel of roughly 79,000, 15% have a hit. Calls of active or inactive are those of the source. Cut-off read from the data, not from the text of the source: active = growth inhibition above about 70%; inactive = the rest.

Columns and labels:
[1] = NCI Yeast Anticancer Drug Screen. Data for the rad50 strain (AID 155);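 note: 0% = growth of vehicle-only cultures of the same strain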; conditions: S. cerevisiae rad50 strain growth inhibition, hits give high values
Method in brief: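 Inhibition values express reduced yeast growth in compound-treated cultures relative to vehicle-treated controls.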

[2] = NCI Yeast Anticancer Drug Screen. Data for the mec2-1 strain (AID 157); conditions: S. cerevisiae mec2-1 strain, hits give high values
Method in brief: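 Readout is yeast growth inhibition, normalised to vehicle-treated controls, in the mec2-1 strain exposed to compound.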

[3] = NCI Yeast Anticancer Drug Screen. Data for the sgs1 mgt1 strain (AID 161);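 note: 0% = growth of cultures given vehicle only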; conditions: S. cerevisiae sgs1 mgt1 strain, hits give high values
Method in brief: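 Yeast cells carrying a defined DNA-repair defect were exposed to test compounds. Growth inhibition was measured relative to vehicle-treated controls.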

[4] = NCI Yeast Anticancer Drug Screen. Data for the cln2 rad14 strain (AID 165);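 note: 0% = growth equal to vehicle treated cultures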; conditions: S. cerevisiae cln2 rad14 strain, hits give high values
Method in brief: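 Relative to vehicle controls, growth inhibition of compound-treated cln2 rad14 yeast was recorded.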

[5] = NCI Yeast Anticancer Drug Screen. Data for the bub3 strain (AID 167); conditions: S. cerevisiae bub3 mutant strain, hits give high values
Method in brief: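 Steps: expose the mutant yeast strain to compound; grow alongside vehicle-treated cultures; measure growth; express inhibition against the vehicle cultures.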

[6] = NCI Yeast Anticancer Drug Screen. Data for the mlh1 rad18 strain (AID 175); conditions: S. cerevisiae mlh1 rad18 strain growth inhibition, hits give high values
Method in brief: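 Test agents were incubated with a yeast strain of defined genotype (DNA damage repair defect). Inhibition of growth was derived by comparison with vehicle-exposed cultures.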

[7] = at 5.0 µM (retest, dose inferred, filed as 0.5)
[8] = at 50.0 µM (retest, dose inferred, filed as 5.0)

Measured: growth inhibition

COc1cc2c(cc1O)CCN[C@@]21CS[C@H]2c3c(OC(C)=O)c(C)c4c(c3C(COC1=O)N1C2C2c3c(cc(C)c(OC)c3O)CC([C@@H]1O)N2C)OCO4 (stereo not given in full)
active: [1]; [7] 98% | [1]; [8] 99% | [1]; at 50.0 µM 92.7% | [2]; [7] 99% | [2]; [8] 99% | [2]; at 50.0 µM 94% | [3]; [7] 99% | [3]; [8] 99% | [3]; at 50.0 µM 93.4% | [4]; [7] 99% | [4]; [8] 99% | [4]; at 50.0 µM 91.6% | [5]; [7] 99% | [5]; [8] 99% | [5]; at 50.0 µM 93.2% | [6]; [7] 99% | [6]; [8] 99% | [6]; at 50.0 µM 92%

CC(/C=C/NNC1=NC(c2ccccc2)C(c2ccccc2)=NN1)Sc1ccccc1N (stereo not given)
active: [1]; at 50.0 µM 92.8% | [2]; at 50.0 µM 93.2% | [3]; at 50.0 µM 90.7% | [4]; at 50.0 µM 90.8% | [5]; at 50.0 µM 92.9% | [6]; at 50.0 µM 91.3%
inactive: [1]; [7] 43% | [1]; [8] 43% | [2]; [7] 22% | [2]; [8] 22% | [3]; [7] 31% | [3]; [8] 31% | [4]; [7] 18% | [4]; [8] 18% | [5]; [7] 25% | [5]; [8] 25% | [6]; [7] 17% | [6]; [8] 17%

Cc1nc(Nc2ccc(Cl)cc2)sc1C(=O)NNC(=S)NN
inactive: [1]; [7] 25% | [2]; [7] -9% | [2]; [8] 64% | [3]; [7] -3% | [4]; [7] 8% | [4]; [8] 65% | [5]; [7] -5% | [6]; [7] -30%
active: [1]; [8] 75% | [1]; at 50.0 µM 91.5% | [2]; at 50.0 µM 88% | [3]; [8] 77% | [3]; at 50.0 µM 91.8% | [4]; at 50.0 µM 91.6% | [5]; [8] 93% | [5]; at 50.0 µM 88.3% | [6]; [8] 82% | [6]; at 50.0 µM 88.5%

C/C(=N/O)c1ccc2c(c1)C(=NO)c1cc(/C(C)=N/O)ccc1-2
active: [1]; [8] 98% | [1]; at 50.0 µM 89.9% | [2]; [8] 99% | [2]; at 50.0 µM 94.7% | [3]; [8] 99% | [3]; at 50.0 µM 94.2% | [4]; [8] 99% | [4]; at 50.0 µM 93.7% | [5]; [8] 98% | [5]; at 50.0 µM 93.5% | [6]; [8] 98% | [6]; at 50.0 µM 91%
inactive: [1]; [7] 19% | [2]; [7] -10% | [3]; [7] 10% | [4]; [7] 14% | [5]; [7] 21% | [6]; [7] 1%

O=C(O)Cc1c[nH]c2ccccc12
active: [3]; at 50.0 µM 94% | [5]; [7] 85% | [5]; at 50.0 µM 92.5% | [6]; [7] 84% | [6]; at 50.0 µM 91.2%
inactive: [1]; [7] 46% | [1]; [8] -3% | [1]; at 50.0 µM 51% | [2]; [7] 31% | [2]; [8] 7% | [2]; at 50.0 µM 64% | [3]; [7] 42% | [3]; [8] -2% | [4]; [7] 9% | [4]; [8] -12% | [4]; at 50.0 µM 49% | [5]; [8] -8% | [6]; [8] -2%

O=C(OCC1OC(OCC(OC(=O)c2ccccc2)C(OC(=O)c2ccccc2)C(OC(=O)c2ccccc2)c2cnn(-c3ccccc3)n2)C(OC(=O)c2ccccc2)C(OC(=O)c2ccccc2)C1OC(=O)c1ccccc1)c1ccccc1 (stereo not given)
inactive: [1]; [7] -6% | [1]; [8] -1% | [2]; [7] -14% | [2]; [8] -21% | [3]; [7] -1% | [3]; [8] -6% | [4]; [7] 6% | [4]; [8] 7% | [5]; [7] -12% | [5]; [8] 4% | [6]; [7] -4% | [6]; [8] -10%
active: [1]; at 50.0 µM 97.5% | [2]; at 50.0 µM 94.8% | [3]; at 50.0 µM 98% | [4]; at 50.0 µM 98.6% | [5]; at 50.0 µM 96.8% | [6]; at 50.0 µM 97.7%

S=c1ncc2c([nH]1)C1c3ccccc3C2c2ccccc21
inactive: [1]; [7] -9% | [2]; [7] -6% | [3]; [7] 2% | [4]; [7] 27% | [5]; [7] 16% | [6]; [7] -1%
active: [1]; [8] 98% | [1]; at 50.0 µM 86% | [2]; [8] 98% | [2]; at 50.0 µM 92% | [3]; [8] 98% | [3]; at 50.0 µM 90.1% | [4]; [8] 99% | [4]; at 50.0 µM 88% | [5]; [8] 98% | [5]; at 50.0 µM 92.4% | [6]; [8] 98% | [6]; at 50.0 µM 90.5%

C=CCOC(=O)CC(OC(C)=O)C(CC)CC(C)C (stereo not given)
inactive: [1]; [7] 0% | [1]; [8] 26% | [1]; at 50.0 µM 24.4% | [2]; [7] -1% | [2]; [8] 12% | [2]; at 50.0 µM 19.1% | [3]; [7] -6% | [3]; [8] 3% | [3]; at 50.0 µM 18.3% | [4]; [7] 2% | [4]; [8] 20% | [5]; [7] 3% | [5]; [8] 15% | [5]; at 50.0 µM 40.3% | [6]; [7] 0% | [6]; [8] 12% | [6]; at 50.0 µM 27.9%
active: [4]; at 50.0 µM 80.7%

CC1=C(C(=O)Nc2ccccc2)C(c2cccc3ccccc23)C(C(=O)Nc2ccccc2)=C(C)N1
inactive: [1]; [7] -2% | [1]; [8] 53% | [2]; [7] -17% | [2]; [8] 51% | [3]; [7] 0% | [3]; [8] 41% | [3]; at 50.0 µM 48.6% | [4]; [7] -2% | [4]; [8] 64% | [4]; at 50.0 µM 64.3% | [5]; [7] -7% | [5]; [8] 53% | [6]; [7] -4% | [6]; [8] 53% | [6]; at 50.0 µM 58.7%
active: [1]; at 50.0 µM 71% | [2]; at 50.0 µM 91% | [5]; at 50.0 µM 89%

c1cc2ccc1C1NCCCN1CCN1CCCNC1c1ccc(cc1)C1NCCCN1CCN1CCCNC21 (stereo not given)
inactive: [1]; [7] 3% | [1]; [8] -11% | [1]; at 50.0 µM -8.3% | [2]; [7] -19% | [2]; [8] -2% | [2]; at 50.0 µM -22.6% | [3]; [7] -14% | [3]; [8] 3% | [3]; at 50.0 µM -2% | [4]; [7] -25% | [4]; [8] -8% | [4]; at 50.0 µM 53.2% | [5]; [7] -1% | [5]; [8] -1% | [5]; at 50.0 µM 4.1% | [6]; [7] -28% | [6]; [8] -14% | [6]; at 50.0 µM -31.4%
